This experiment concerns RARb:RXRa (NR concentration 270 nM, RXRa partner concentration 90 nM). Put plainly: PBM binding z-score (relative to random genomic background probes); higher = stronger binding; sequences stand for … in GC…GCGATTGACAGCGTAGAATGAAGG
In outline:
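Custom Agilent 4×180K protein-binding microarrays carried double-stranded probes, each with a 34-nt variable region. These regions held direct-repeat seeds, single-nucleotide variants, half-site ablations and random human genomic background sequences. Ligand-free nuclear receptor dimers were incubated on the arrays for 1 h, antibodies against each partner (one per run) detected binding, and scanned fluorescence was regression-normalized. Binding z-scores take the random background probes as reference.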
CAAACTAGGTCGAAGGTCAAAGTCGAGCCAACCA had a PBM binding z-score of 4.16. GCGACTGGGGCATCAGCAGGTTACTATAACTTAA displayed a PBM binding z-score of 0.825. CGAACGAGGCCATGAGTTGATAGCAAATGCCGAT had a PBM binding z-score of 0.941. Sequence ATCGAAATGTCGACGAGGTGAGTATACACCGTTT came in with a PBM binding z-score of 0.403. Turning to CCTACTGCGCCAAAAAGGTCATTGATGCCGATAA, the PBM binding z-score came out at 4.05. Under TAGCCTAGGTCATGCGAGCCAGTATAGTGTCGGC stands 3.72; under CCTATTTGGTCAAGGTCACACACGCTATAGGTAC, 4.3.

The sequence GGAAAGAGGGCAAGTTGATAGCAGAGTTTGATGG registered a PBM binding z-score of 2.93.

Regarding ATACGTAGGTTAGCTGGGGTCATTCAGACTAGGC, the PBM binding z-score amounted to 2.93. In turn, GGAACGAGGGCAAGTTTATAGCAGAGTTTGATGG showed a PBM binding z-score of 2.6. The sequence TAGCCTAGGTCAGATCGGGCCAGTTTACGCTATA displayed a PBM binding z-score of 2.69. On to CCTTACGGCTCACGAGGTTATAGCACGACGAGCG, for which the PBM binding z-score was found to be 0.347.

GCTTTTAGATCAAGGTTAAGAAAGACTAAGCTAA displayed a PBM binding z-score of 1.04. Turning to CGTCCAAGGTTAAAGGTCAGTGAAGAGATGACGG, the PBM binding z-score is 5.01. Turning to AGAATGAGGTTGTACGTAGATCAGGGAAGAAAGT, the PBM binding z-score worked out at 0.142.

Turning to CCTAGCAGTCCAATCTGGGTCACTCAAGGCTTGA, the PBM binding z-score was determined as 1.17.

In turn, AGAACGAGGGCACGCTGAGTCGATAGCAGAGTAG gave a PBM binding z-score of 2.42. Regarding AGAATGAGGTTATACGTATATCAGGGAAGAAAGT, the PBM binding z-score is 1.44. For TCTAGTTGGTCAATGGTCACACACTCGAAATGCG, the PBM binding z-score stood at 1.62. With GGAACGAGGGCAAAGTAGATAGCATCTGTCGACG the figure was 2.15. With AATACAGGGTCACTAGGACAGAGTAGGTACGAAT the figure was 4.27; with GTATCAAGGTGAATAGGTCGTTGATGAGTAGGCG, 2.14; with AGAATGTGGTTATACGTAGATCAGGGAAGAAAGT, 0.0601. GCTCGGAGGACAAGGTCAGAGCTTTGTCCGTAGA gave a PBM binding z-score of 3.52. Take CGTCAAAGTTCAACTAAGGTAGCGTAAAGCACGC: the PBM binding z-score was 5.15.

Sequence CCTTACGGGTCAAGCTTATAGCACGGGTGGTACG showed a PBM binding z-score of 4.05.

In the case of TTACCAAGGTGAGCTGAGGTCGTTGACCCAACTC, the PBM binding z-score was determined as 1.91.

ATCTCGAGGTAAAGATAGTTCAGTGAATGCAAAT gave a PBM binding z-score of 0.896. In turn, GCGACTGGGGCAAAGCAGGTTACCATAAGGTTGG gave a PBM binding z-score of 0.93. With CCCTACGGGTCAAGGTTATAGCACGGGTGGTACG the figure was 4.07. In turn, TCATTTAGGTAATACAGGTGAAAGTCGGCATCTA returned a PBM binding z-score of 1.07.

In turn, CCTCGGAGGAGAACAGGAGGTCAGAGCTGCCAGA displayed a PBM binding z-score of 1.95. Take CCTGCTAGGTCATCGTCAGCTAATCTACAGTATG: the PBM binding z-score is 4.03. In turn, CGTCCATGGTCAATGCTAGGTCAGTGAAAGCATT displayed a PBM binding z-score of 2.17. AGAACGAGGGCCCGCTGAGTTGATAGCAGAGTAG: the PBM binding z-score is -0.616. CCGCGGAGGACAGAAGGTCAGAGCTGTCCGCTTT had a PBM binding z-score of 3.25. In turn, TCTTGTAGATCAAGCAGGTTATGAAAGCCTGAGT registered a PBM binding z-score of 0.176.

For the sequence ACTAGCAAGCCAAGGGTCACTCAAGATTAGTCCG, the PBM binding z-score amounted to 3.11. With CTACCAAGGTGAACAAGGTCGCTGATTACTATTC the figure was 2.17; with TCGAGTAGGTTACCAATGGGGTATTCAGCTTTCT, 0.76.
